# System: HepG2
# Experiment: GSK_TCMDC: Percent inhibition of human HepG2 cell line. Test compounds present at 10uM.
# Type: functional
row,Compound,Inhibition
1,CCc1cn2c3c(cc(C(=O)N[C@@H](Cc4cc(F)cc(F)c4)[C@H](O)CNC4CCCCC4)cc13)N(C)S(=O)(=O)CC2.O=CO,9%
2,COc1cc(OC)cc(-c2nnc(Sc3ccc(C#N)c([N+](=O)[O-])c3)n2C)c1,1%
3,CCn1c(-c2nc(-c3ccc4c(c3)OCO4)cnc2N)nc2cnccc21,94%
4,CCN1CCN(c2cc(C)c3cc(NC(=O)c4ccc(N(CC)CC)cc4)ccc3n2)CC1,38%
5,CCOc1cc(C(=O)NCc2cc(Cl)cc(Cl)c2)ccc1-c1nc2cc(Cl)ccc2[nH]1,1%
6,CC1=C(C(=O)OCCOCc2ccccc2)C(c2ccccc2C(F)(F)F)C(C(=O)OCCOCc2ccccc2)=C(C)N1,0%
7,CCCNC(=O)C1CCN(C(c2ccc(Cl)cc2)c2ccc(Cl)cc2)CC1,7%
8,c1ccc(-c2ccc(-c3nc4ccccc4[nH]3)cc2)cc1,10%
9,Cc1ccc(Cn2ncc(N3CCC(N)CC3)c(Cl)c2=O)cc1NC(=O)Nc1ccc(-c2ccccc2)cc1.O=C(O)C(F)(F)F,29%
10,O=C(C1COc2ccccc2O1)N(CCCn1ccnc1)Cc1csc(-c2ccc(CNCc3ccccc3)cc2)n1.O=C(O)C(F)(F)F (stereo not given),15%
11,CCCCCCc1cnc2nc(N)nc(N)c2c1C,67%
12,O=C(O)C(F)(F)F.OC1CCCN(Cc2cccc(-c3ccc(-c4nc5ccccc5[nH]4)cc3)c2)C1 (stereo not given),25%
13,Cc1ccc(C(NC(=O)Cc2ccccc2)c2ccc3cccnc3c2O)cc1 (stereo not given),47%
14,CCOc1ccc2nc3cc(NC(=O)c4ccco4)ccc3c(N)c2c1,36%
15,COc1cc2nc(N3CCC(CNC(=O)c4cc(Br)c(Br)s4)CC3)nc(N)c2cc1OC.O=C(O)C(F)(F)F,22%
16,O=C(c1ccc(OCCn2ccnc2)cc1)N1CCC(c2ccc(Br)cc2)C1 (stereo not given),49%
17,N#Cc1cccc(COC(=O)C2=C(COc3ccccc3Cl)NC(=O)NC2c2c[nH]c3cnccc23)c1 (stereo not given),0%
18,CC(=O)Nc1ccc(CN2CCC(CNC(=O)c3cc(-c4cccc(Cl)c4)cs3)C2)cc1.O=C(O)C(F)(F)F (stereo not given),24%
19,O=C(Nc1ccc(-c2cccc(-c3nc4ccccc4[nH]3)c2)cc1)Nc1ccsc1,56%
20,CCC(C)c1ccc(NC(=O)Nc2ccnc3ccccc23)cc1.Cl (stereo not given),27%

row,Compound,Inhibition
1,CCN(CC)CC#Cc1ccc2[nH]c(C)c(Cl)c(=O)c2c1,11%
2,Cc1cccc(-n2nc(C)c3c2NC(=O)CC3C(=O)c2ccc(Cl)s2)c1 (stereo not given),13%
3,Cc1nc2ccc(-c3nc4cc(N)ccc4[nH]3)cc2[nH]1,6%
4,CCCNCc1ccc(-c2ccc(CN(CCOC)C(=O)c3ccco3)cc2)nc1.O=C(O)C(F)(F)F,1%
5,Clc1ccccc1CN1CCC(NCc2cccc(-n3ccnc3)c2)CC1.O=C(O)C(F)(F)F,6%
6,COc1ccc2nccc([C@@H](O)CN3CCC(NC(=O)C(c4ccsc4)N4CCN(c5ccccc5OC)CC4)CC3)c2c1 (stereo not given in full),11%
7,Cc1ccc(-c2cc(C(=O)Nc3ccc(S(=O)(=O)N4CCCC(C)C4)cc3)[nH]n2)c(O)c1 (stereo not given),32%
8,Oc1cccc2ccc(Nc3ccccn3)nc12,72%
9,CC[C@H]1CN(Cc2cccc(O)c2)CC[C@H]1CCCc1ccnc2ccc(O)cc12,14%
10,CCc1c(CCNCC/C=C/CCNCCc2ccc(OC)c(OC)c2CC)ccc(OC)c1OC.Cl,41%
11,O=[N+]([O-])c1cccc(/C=N/Nc2ccnc3ccc(C(F)(F)F)cc23)c1,0%
12,Cc1nc(C)c(CC(=O)Nc2ccc(-c3cccc(-c4nc5cccc(C)c5[nH]4)c3)cc2)s1,41%
13,O=C(O)C(F)(F)F.OCCN1CCN(Cc2cccc(-c3ccc(-c4nc5cc(C(F)(F)F)ccc5[nH]4)cc3)c2)CC1,19%
14,CC(C)(C)OC(=O)c1c(NC(=O)/C=C/c2ccc(O)c(O)c2)sc2c1CCCC2,4%
15,Cn1cncc1C(=O)Nc1cccc(-c2ccc(-c3nc4cc(C(F)(F)F)ccc4[nH]3)cc2)c1,4%
16,CN1CCC(C(=O)Nc2cccc(-c3cccc(-c4nc5cc(F)ccc5[nH]4)c3)c2)CC1,32%
17,COc1ccc(Cn2c(Nc3cccc(C(F)(F)F)c3)nc3cc(C(=O)NC(C)C)cnc32)cc1Cl,0%
18,O=C(Nc1nc2cc(S(=O)(=O)NCCc3ccc(F)cc3)ccc2n1CCCn1ccnc1)c1ccc(Cl)cc1.O=C(O)C(F)(F)F,18%
19,Cc1ccc2cc(NC(=O)c3cccc(C(=O)Nc4ccc5nc(C)ccc5c4)n3)ccc2n1,21%
20,CCc1cn2c3c(cc(C(=O)N[C@@H](Cc4ccccc4)[C@H](O)CNC4CCOCC4)cc13)N(C(C)C)S(=O)(=O)CC2.O=CO,0%
